Results filed as inconclusive are left out. Unmarked numbers belong to inactive results. Calls of active or inactive are those of the source. Calls follow the shape of the dose curve; as a rule, active = well fitted inhibition curve with a large enough effect; inconclusive = small, poorly fitted or top-dose-only effect; inactive = no such curve, though single readings can be large or run the other way.
Biological target: Cruzipain (Trypanosoma cruzi) (UniProt P25779)
Test: Confirmation qHTS Assay for Inhibitors of Cruzain; also: nearly all actives have a fitted effect of over 40% in size;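 as to activity change, negative = inhibition: plate controls were uninhibited enzyme control for no effect and buffer wells lacking enzyme for full effect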
Details: purified cruzain, Z-FR-AMC fluorescence, 0.01% Triton
In short: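 Purified cruzain, 1.5 nM, pre-incubated 15 min at room temperature with compound in 100 mM sodium acetate pH 5.5, 5 mM DTT, 0.01% Triton X-100. Then 2 uM Z-FR-AMC added; AMC fluorescence (ex 360/em 450 nm) increase over 60 s gave reaction progress.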
Potency is read from the fitted curve at half-maximal effect.

Cruzipain (Trypanosoma cruzi), sequence (P25779 123-467 limits assumed): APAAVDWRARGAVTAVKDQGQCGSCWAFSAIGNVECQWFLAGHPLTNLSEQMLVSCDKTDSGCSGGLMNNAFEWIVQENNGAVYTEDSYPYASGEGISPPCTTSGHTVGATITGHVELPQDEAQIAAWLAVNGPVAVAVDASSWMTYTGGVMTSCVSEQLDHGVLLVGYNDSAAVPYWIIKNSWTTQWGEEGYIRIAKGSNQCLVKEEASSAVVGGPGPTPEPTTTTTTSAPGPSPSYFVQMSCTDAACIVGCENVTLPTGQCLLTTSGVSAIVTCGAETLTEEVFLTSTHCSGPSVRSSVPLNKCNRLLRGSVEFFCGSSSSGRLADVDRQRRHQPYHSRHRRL

SMILES	activity change, negative = inhibition [%]	Potency
N#Cc1c(-c2ccccc2)cc(-c2ccco2)c(C#N)c1N	-11	–
COc1cccc(CNC(=O)c2ccc3c(c2)N(Cc2ccc(F)cc2Cl)C(=O)c2ccccc2S3)c1	2.24	–
Cc1ccccc1-c1nc2c(=O)n(C)c(=O)nc-2n(C)n1	–	0.891 µM (active)
CSc1nc(N(CCO)CCO)c2sc3nc(-c4ccco4)c4c(c3c2n1)CCC4	–	11.2 µM (active)
O=C(NCCc1nc2ccccc2n1CCCOc1ccccc1Cl)C1CCCCC1	–	1.58 µM (active)
CC(C)C[C@H](N)c1nnc(S(=O)(=O)Cc2cccc(F)c2)o1	–	15.8 µM (active)
CCCCNC(=O)Cn1c(SCc2cccc(C)c2)nc2ccncc21	-22.6	–
c1ccc(CN(Cc2ccccc2)Cc2nnc(-c3cc4ccccc4[nH]3)o2)cc1	-7.39	–
COc1ccccc1NC(=O)C(OC(=O)CNC(=O)c1ccccc1)c1ccccc1 (stereo not drawn)	–	10 µM (active)
NC(=S)n1[nH]c(-c2ccc([N+](=O)[O-])cc2)c(N=Nc2ccc(O)cc2)c1=O	-8	–
Cc1ccc(CN(Cc2cc3cc4c(cc3[nH]c2=O)OCCO4)Cc2nnnn2Cc2ccco2)cc1	-25.4	–
Cc1ccccc1OCC(=O)NCC(=O)OCC(=O)c1ccc(-c2ccccc2)cc1	-15.9	–
O=C(/C=C/c1ccc2c(c1)OCO2)Nc1ccc(-n2nncc2-c2ccccc2)cc1	–	2.51 µM (active)
O=C(CNC(=O)c1ccc(Cl)cc1)OC(C(=O)Nc1cc(C(F)(F)F)ccc1Cl)c1ccccc1 (stereo not drawn)	–	10 µM (active)
CCn1cnc2c(NCCc3cccnc3)nc(C#N)nc21	–	10 µM (active)
CC1CCN(c2oc(-c3cccc4ccccc34)nc2C#N)CC1	-40.4	–
CCc1ccc2[nH]c(=O)c(CN(Cc3ccccc3)Cc3nnnn3C(C)(C)C)cc2c1	-22.1	–
CC(C)(C)OC(=O)CC(=O)NNC(=O)c1nc2ccccc2[nH]1	3.76	–
COc1ccc(NS(=O)(=O)c2cc(NC(=O)/C=C/c3ccccc3OC)ccc2N2CCCCC2)cc1	2.33	–
COc1ccc2[nH]c3c(NCCN4CCCCC4)ncnc3c2c1	–	12.6 µM (active)
Cc1ccccc1OCCCCn1c(CCNC(=O)C2CCCCC2)nc2ccccc21	–	0.562 µM (active)
c1ccc(CNCc2nnc(-c3cc4ccccc4[nH]3)o2)cc1	-1.64	–
O=C(OCN1C(=O)c2ccccc2C1=O)/C(=C\c1ccco1)NC(=O)c1ccccc1	–	1.12 µM (active)

From PubChem BioAssay AID2158 (National Center for Advancing Translational Sciences (NCATS), 2009)
